Inconclusive results are not listed. Calls of active or inactive are those of the source. Unless noted, the call rests on the fitted dose curve; in most records, active means well fitted curve in the direction sought with a large enough effect; inconclusive means small, poorly fitted or top-dose-only effect, or another doubt; inactive means no such curve, though single readings can be large; an effect the other way counts as inactive or inconclusive.
What was measured:
[1] = S16 Schwann cell viability assay (CellTiter-Glo assay) (AID 624031);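 further: native untransfected S16 rat Schwann cells; cellular ATP luminescence as a viability measure; nearly all actives have a fitted effect of over 70% in size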
Outline: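 Parental S16 cells, 24 h compound, 37 °C. ATP-luminescence viability; DMSO = 0% activity, empty wells as reference; curves classified by fit quality and efficacy.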

[2] = S16 Schwann cell PMP22 intronic element firefly luciferase assay (AID 624032); further: nearly all actives have a fitted effect of over 30% in size
Outline: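 Luciferase reporter of PMP22 intronic-element expression in stably transfected S16 rat Schwann cells, read by ONE-Glo luminescence after 24 h compound exposure at 37 C. Activity scaled between DMSO (0%) and positive-control PTC124; concentration-effect curves quality-classified.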

[3] = test system: AA1029; experiment: qHTS profiling for inhibitors of Plasmodium falciparum proliferation (AID 504749); further: nearly all actives have a fitted effect of over 60% in size; conditions: P. falciparum in erythrocytes, SYBR Green DNA, 72 h; series mostly up to 28.7 µM
Outline: (§1)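 Three-day growth assay of blood-stage parasites in erythrocytes (0.3% parasitemia, 2.5% hematocrit) at 37 C, 5% CO2, quantified by SYBR Green DNA staining after overnight detergent lysis.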

[4] = test system: CP297; experiment: as above; conditions: P. falciparum in erythrocytes, SYBR Green DNA, 72 h; series mostly up to 28.7 µM
Outline: as §1

[5] = test system: CP315; experiment: as above; conditions: P. falciparum in erythrocytes, SYBR Green DNA, 72 h; series mostly up to 28.7 µM
Outline: as §1

[6] = test system: JCK; experiment: as above; conditions: P. falciparum in erythrocytes, SYBR Green DNA, 72 h; series mostly up to 28.7 µM
Outline: as §1

[7] = test system: PC15; experiment: as above; conditions: P. falciparum in erythrocytes, SYBR Green DNA, 72 h; series mostly up to 28.7 µM
Outline: as §1

[8] = NS1 protein of Zika virus - qHTS assay to identify small molecule inhibitors in human HEK 293 cells (AID 1347053); further: nearly all actives have a fitted effect of over 55% in size
Outline: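 HEK 293 cells, seeded 20 h at 37 C, were pretreated with compound 1 h, then infected with ZIKV MR766 (MOI = 0.5) for 24 h. NS1 was read by TR-FRET with two anti-NS1 antibodies, normalized to uninfected and infected wells.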

[9] = qHTS of pediatric cancer cell lines to identify multiple opportunities for drug repurposing: Primary screen for Saos-2 cells (AID 1347097); conditions: Saos-2 viability, CellTiter-Glo ATP luminescence, 48 h; further: potency means the concentration at half of the fitted maximal effect; nearly all actives have a fitted effect of over 40% in size
Outline: (§2)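 Readout: CellTiter-Glo luminescence, 48 h treatment. Controls DMSO (neutral) and bortezomib 2.3 µM final (positive). Potency and efficacy taken from primary-screen concentration-response curves.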

[10] = qHTS of pediatric cancer cell lines to identify multiple opportunities for drug repurposing: Primary screen for SK-N-SH cells (AID 1347098); conditions: SK-N-SH viability, CellTiter-Glo luminescence, 48 h; further: potency means the concentration at half of the fitted maximal effect; nearly all actives have a fitted effect of over 65% in size
Outline: (§3)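 Cells (500-1,000/well) rested 5 h, then received compounds for 48 h; metabolically active cells were measured by CellTiter-Glo luminescence. Final concentrations spanned up to 46 µM (MIPE, 11-point) or 0.59 nM-46 µM (NPC, 8-point) in primary screens, 11-point in follow-ups.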

[11] = qHTS of pediatric cancer cell lines to identify multiple opportunities for drug repurposing: Primary screen for NB1643 cells (AID 1347099); further: potency means the concentration at half of the fitted maximal effect; nearly all actives have a fitted effect of over 50% in size
Outline: as §2

[12] = qHTS of pediatric cancer cell lines to identify multiple opportunities for drug repurposing: Primary screen for Rh18 cells (AID 1347102); conditions: Rh18 rhabdomyosarcoma viability, CellTiter-Glo luminescence, 48 h; further: potency means the concentration at half of the fitted maximal effect; nearly all actives have a fitted effect of over 65% in size
Outline: as §3

[13] = qHTS of pediatric cancer cell lines to identify multiple opportunities for drug repurposing: Primary screen for OHS-50 cells (AID 1347103); conditions: OHS-50 osteosarcoma viability, CellTiter-Glo luminescence, 48 h; further: potency means the concentration at half of the fitted maximal effect; nearly all actives have a fitted effect of over 40% in size
Outline: as §3

[14] = qHTS of pediatric cancer cell lines to identify multiple opportunities for drug repurposing: Primary screen for MG 63 (6-TG R) cells (AID 1347105); conditions: MG 63 (6-TG R) viability, CellTiter-Glo, 48 h; further: potency means the concentration at half of the fitted maximal effect; nearly all actives have a fitted effect of over 50% in size
Outline: as §2

[15] = qHTS to identify inhibitors of the type 1 interferon - major histocompatibility complex class I in skeletal muscle: primary screen against the NCATS Pharmaceutical Collection (AID 1347407);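 further: luminescence of HiBiT knocked into endogenous HLA-B as interferon-induced MHC class I level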
Outline: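 Cells were seeded with 4 ng/ml IFN-beta, incubated 1 h, then dosed with compounds over eight 1:5 steps up to 46 uM final. After 24 h at 37 C, HiBiT lytic reagent was added and luminescence read after 10 min lysis in the dark.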

[16] = molecular target: Protein phosphatase 1D (Homo sapiens) (UniProt O15297); experiment: RapidFire Mass Spectrometry qHTS Assay for Modulators of WT P53-Induced Phosphatase 1 (WIP1) (AID 1347424);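 further: amount of dephosphorylated VEPPL-S-QETFS peptide product formed by WIP1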
Chain of Protein phosphatase 1D (Homo sapiens) (O15297 whole entry, looked up): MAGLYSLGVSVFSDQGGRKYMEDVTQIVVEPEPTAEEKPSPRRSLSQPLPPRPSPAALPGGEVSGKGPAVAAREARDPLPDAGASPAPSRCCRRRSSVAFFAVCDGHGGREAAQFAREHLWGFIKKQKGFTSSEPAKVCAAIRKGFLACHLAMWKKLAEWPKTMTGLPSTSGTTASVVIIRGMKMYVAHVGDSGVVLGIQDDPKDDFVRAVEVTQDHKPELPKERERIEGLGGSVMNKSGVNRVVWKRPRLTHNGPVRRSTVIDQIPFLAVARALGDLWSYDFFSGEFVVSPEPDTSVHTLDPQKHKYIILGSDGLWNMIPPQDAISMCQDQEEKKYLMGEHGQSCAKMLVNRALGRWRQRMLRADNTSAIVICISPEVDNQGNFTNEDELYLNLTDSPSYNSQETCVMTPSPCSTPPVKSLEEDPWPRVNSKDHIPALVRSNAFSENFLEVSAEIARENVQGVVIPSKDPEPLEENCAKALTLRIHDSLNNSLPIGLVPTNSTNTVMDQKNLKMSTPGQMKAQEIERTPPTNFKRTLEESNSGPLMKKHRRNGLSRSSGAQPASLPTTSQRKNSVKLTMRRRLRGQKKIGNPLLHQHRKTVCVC
Outline: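 10 nM WIP1 + cpd, 1 h RT; + 2 uM VEPPL-pS-QETFS, 5 min RT; stop 0.5% formic acid; labelled product standard 1 uM; RapidFire MS. Buffer 50 mM Tris pH 7.5, 30 mM MgCl2, 1 mM TCEP.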

[17] = molecular target: Protein phosphatase 1D (Homo sapiens) (UniProt O15297); experiment: Rhodamine-PBP qHTS Assay for Modulators of WT P53-Induced Phosphatase 1 (WIP1) (AID 1347425)
Outline: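 Read-out: Rhodamine-PBP fluorescence (ex 525/em 598 nm) for released Pi, read each minute for 11 min after adding 10 uM VEPPL-pS-QETFS; signal taken as f1 minus pre-substrate f0. Enzyme 5 nM WIP1 with 1 hr room-temperature compound preincubation.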

[18] = A High-Content qHTS Against Drug Library for the Identification of Small Molecules that Inhibit DYT1 Early Onset Primary Dystonia-Associated Cell Pathology (AID 1645839; calls by dose curve)
Outline: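 In this high-content image screen, delE TorsinA mislocalization in inducible Flp-In 293 cells is scored as %pathology, with cell count serving as the counterscreen. Compound exposure lasts 48 h under tetracycline induction in reduced-serum medium.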

[19] = Validation of Assay for Modulators of Lamin A Splicing (AID 1459; active means well fitted curve in the direction sought with a large enough effect in the signal ratio; the % refers to the signal ratio;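 further: cells exposed to compound for two days before reading; ratio rise marks activators and ratio drop marks inhibitors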)
Outline: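 Splicing correction is reported by an EGFP-containing lamin A minigene in stably transfected S3 HeLa cells, while DsRed2 controls for viability and nonspecific signal. Cells are exposed to compounds for 48 hrs before the GFP over RFP ratio is taken.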

[20] = molecular target: DNA repair nuclease/redox regulator APEX1 (Homo sapiens) (UniProt P27695); experiment: qHTS Validation Assay for Inhibitors of the Human Apurinic/apyrimidinic Endonuclease 1 (APE1) (AID 1705;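 further: TAMRA fluorescence gain over two minutes as APE1 cuts a quenched THF abasic duplex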)
Chain of DNA repair nuclease/redox regulator APEX1 (Homo sapiens) (P27695 whole entry, looked up): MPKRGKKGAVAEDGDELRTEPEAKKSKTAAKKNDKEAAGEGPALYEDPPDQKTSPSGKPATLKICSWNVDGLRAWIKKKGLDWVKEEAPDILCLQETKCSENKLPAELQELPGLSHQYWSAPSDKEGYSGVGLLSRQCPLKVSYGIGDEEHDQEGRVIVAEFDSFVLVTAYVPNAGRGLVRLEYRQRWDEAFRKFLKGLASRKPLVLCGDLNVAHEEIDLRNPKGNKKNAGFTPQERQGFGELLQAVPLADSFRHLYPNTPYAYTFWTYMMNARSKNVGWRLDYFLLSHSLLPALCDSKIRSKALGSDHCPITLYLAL
Outline: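 Endonuclease activity of human APE1 is followed as dequenching when the enzyme incises a tetrahydrofuran abasic site in a short duplex labelled 5'-TAMRA/3'-BHQ-2 (50 nM final), after 15 min enzyme–compound preincubation at room temperature.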

Measured: Potency

CCCCC(=O)N(Cc1ccc(-c2ccccc2-c2nn[nH]n2)cc1)C(C(=O)O)C(C)C (stereo not given)
inactive: [1] | [2] | [3] | [4] | [5] | [6] | [7]

CCN(CC)c1ccc(C(=C2C=CC(=[N+](CC)CC)C=C2)c2cc(S(=O)(=O)O)ccc2S(=O)(=O)[O-])cc1
active: [9] 21.1 µM | [10] 3.86 µM | [11] 21.1 µM | [12] 11.9 µM | [13] 17.4 µM | [14] 16.8 µM
inactive: [8] | [15] | [16] | [17] | [18]

CC(C)=CCC/C(C)=C/CC/C(C)=C/CSc1ccccc1C(=O)O
inactive: [19] | [20]

Reference: PubChem BioAssay (NCATS)
